Assay outcomes deposited in PubChem BioAssay by Center for Chemical Genomics, University of Michigan.
Many of the other results were omitted from the sample, so hits are more common in it than they were.
Dicer inh = human Dicer pre-microRNA cleavage inhibition; z-score at 25 µM; AID 1347074; 47,000 tested, 6% active; cat-ELCCA pre-miR-21 Dicer processing, chemiluminescence; active compounds read high; Q9UPY3; in the data active = z-score above about 3, passing the limit was not always enough;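 note: plate controls were vehicle for no effect and no enzyme for full effect; higher signal means more uncleaved substrate so more Dicer inhibition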
Numbers without * were called inactive.

What do the screens show for `Cc1sc2nc(C)n(/N=C/c3cccs3)c(=O)c2c1C`?
Dicer inh: 1.9

Results for COC(=O)c1sccc1N/N=C/c1ccc(F)cc1 ?
Dicer inh: 0.01

How did Clc1ccccc1Cc1cn2cc(-c3ccccc3)nc2s1 do in these assays?
Dicer inh: 4.1*

Results for O=S(=O)(c1ccc(-c2cn3ccccc3n2)cc1)N1CCOCC1 ?
Dicer inh: 0.9

Results for COc1cc(-c2ccc(/C=C/c3[nH]c(=O)[nH]c(=O)c3[N+](=O)[O-])o2)c(OC)cc1Cl ?
Dicer inh: -2.3

Results for O=S(=O)(c1ccccc1)N1CCN(Cc2ccc3c(c2)OCO3)CC1 ?
Dicer inh: 8

Results for Cc1ccnc(NS(=O)(=O)c2ccc(Br)cc2)c1 ?
Dicer inh: 2.6

How did C#Cc1cccc(NC(=S)NNC(=S)Nc2cccc(C#C)c2)c1 do in these assays?
Dicer inh: 8.9*

What do the screens show for `CC(=O)Nc1cc(Cl)c(F)cc1NC(=O)c1c(-c2c(Cl)cccc2Cl)noc1C`?
Dicer inh: 0.3

What do the screens show for `N/C(=N\O)c1ccc(C2OCCO2)cc1`?
Dicer inh: 0.6

Results for COC(=O)C1=C(C)NC2=C(C(=O)CC(C)(C)C2)C1c1ccc(OC)cc1 (configuration not stated) ?
Dicer inh: -1.1

How did Cc1nnc(NC(=O)C(C)(C)C)s1 do in these assays?
Dicer inh: 2.3

What do the screens show for `Cc1ccc(-c2nc3ccc(N)cc3[nH]2)cc1`?
Dicer inh: 3.1*

Results for CC(C)(C)c1ccc(C(=O)O/N=C(\Cn2nnc(N3CCCC3)n2)c2ccc(Cl)cc2)cc1 ?
Dicer inh: -0.08

What do the screens show for `CCOC(=O)c1c(NC(=O)CCC(=O)O)sc2c1CCCCC2`?
Dicer inh: -0.71

Results for Cc1ccc(S(=O)(=O)n2c(=O)sc3ccccc32)cc1 ?
Dicer inh: -0.13

Results for CCn1c(Cc2ccccc2)nc2ccccc21 ?
Dicer inh: -0.64

How did CC1(C)CC(=O)c2c(nc(SCC(=O)NCc3ccc4c(c3)OCO4)c(C#N)c2-c2ccccc2)C1 do in these assays?
Dicer inh: -1.1

How did CN1C(=O)C(O)(CC(=O)c2ccccc2O)c2ccccc21 (configuration not stated) do in these assays?
Dicer inh: -2.6

What do the screens show for `CCOC(=O)CN1C(=O)C(O)(CC(=O)c2ccc3c(c2)OCO3)c2ccccc21` (configuration not stated)?
Dicer inh: 0.9

How did Cc1cc(C)c(S(=O)(=O)Nc2cc(Cl)c3oc(=O)sc3c2)c(C)c1 do in these assays?
Dicer inh: 12*

What do the screens show for `Oc1ccccc1/C=N/NC(=S)NCCc1ccccc1`?
Dicer inh: 12

How did Cc1ccc([N+](=O)[O-])c(NC(=O)c2ccc(Cl)cc2)c1C do in these assays?
Dicer inh: -1.7

How did CCc1cc2c(=O)c(-c3nc4ccccc4[nH]3)coc2c(CN2CCCC(C)C2)c1O (configuration not stated) do in these assays?
Dicer inh: 3.3*

Results for Cn1c(=O)c2c(ncn2CC(=O)N2CCOCC2)n(C)c1=O ?
Dicer inh: 1.4

How did C/C(=N\Nc1nc(-c2ccccc2)cs1)c1ccc(C)nc1 do in these assays?
Dicer inh: -0.19

How did Cc1cccc(Oc2coc3cc(OC(=O)c4cccnc4)ccc3c2=O)c1 do in these assays?
Dicer inh: -0.67

What do the screens show for `Cc1cccc(N=C(NO)c2ccccc2)c1`?
Dicer inh: -3.8

What do the screens show for `Cc1cc(Cl)ccc1NC(=S)NNC(=O)C(O)(c1ccccc1)c1ccccc1`?
Dicer inh: 0.61

What do the screens show for `Cc1ccc(Cc2nc3ccccc3[nH]2)cc1`?
Dicer inh: -0.64

What do the screens show for `CCOC(=O)c1cc2cc(OC(F)(F)F)ccc2[nH]1`?
Dicer inh: -2.3

How did O=C(Oc1ccc(OC(=O)c2ccco2)c(Cl)c1)c1ccco1 do in these assays?
Dicer inh: 7.4*

What do the screens show for `O=c1[nH]c2ccccc2c2ccccc12`?
Dicer inh: -0.32

What do the screens show for `COc1ccc(-c2c(C(F)(F)F)oc3cc(OC(=O)c4ccco4)ccc3c2=O)cc1OC`?
Dicer inh: -0.46

What do the screens show for `CC1=C(OC(=O)c2c(-c3c(Cl)cccc3Cl)noc2C)C(=O)CC1`?
Dicer inh: 1.2

What do the screens show for `Cc1ccccc1C(Nc1ccccn1)c1ccc2cccnc2c1O` (configuration not stated)?
Dicer inh: 5.7*

What do the screens show for `Cc1nc(C)c(-c2ccnc(N)n2)s1`?
Dicer inh: 0.57

How did COC(Cn1c(SCc2ccc(C)cc2)nnc1-c1ccccc1)OC do in these assays?
Dicer inh: -0.76

What do the screens show for `c1ccc(Nc2nc3c(s2)Cc2ccccc2-3)cc1`?
Dicer inh: -1.4

How did N/C(=N\OC(=O)Nc1cccc(Cl)c1)c1nccnc1Sc1ccc(Cl)cc1 do in these assays?
Dicer inh: 1.6

What do the screens show for `CC1(C)CC(=O)C2=C(C1)NC1=C(C(=O)CC(C)(C)C1)C2c1cccc(O)c1`?
Dicer inh: 1.1

Results for CN(C)c1ccc(NC(=O)c2nc3ncccn3n2)cc1 ?
Dicer inh: 1.2

What do the screens show for `Nc1nonc1-c1nc2ccccc2n1Cc1c(F)cccc1Cl`?
Dicer inh: 0.37

What do the screens show for `Clc1cc(Cl)cc(C=NCc2ccccc2)c1`?
Dicer inh: -0.74

How did CC(C)(CC(=O)O)CC(=O)Nc1ccc2c(c1)C(=O)OC2 do in these assays?
Dicer inh: 2.2

What do the screens show for `COc1ccc(N2C(=O)C3ON(c4ccccc4)C(c4ccco4)C3C2=O)cc1` (configuration not stated)?
Dicer inh: 0.58

How did S=C(NCc1ccccc1Cl)NC12CC3CC(CC(C3)C1)C2 do in these assays?
Dicer inh: 0.78

How did COc1ccccc1N1C(=O)CC(N2CCN(c3ccc(F)cc3)CC2)C1=O (configuration not stated) do in these assays?
Dicer inh: 0.32

Results for COc1ccc(CN2CCN(Cc3cc(Br)ccc3O)CC2)c(OC)c1 ?
Dicer inh: 4.5*

How did C/C(O)=C(\N=O)C(=O)Nc1ccccc1 do in these assays?
Dicer inh: -0.95

What do the screens show for `CCCC(=O)N(c1ccc2oc(=O)sc2c1)S(=O)(=O)c1ccc(OC)cc1`?
Dicer inh: -2.1

What do the screens show for `CC(C)CNc1nc(Oc2ccc(=O)n(-c3ccccc3)n2)nc(N2CCOCC2)n1`?
Dicer inh: 3.6*
